Structures can show the parent of a compound that is named as a salt.
test system: HeLa; experiment: nuclear count per well, robust Z-score vs DMSO; higher = more cells (less toxicity); settings: 10 µM; 6 h
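Also: Hoechst-stained nuclei counted by automated confocal imaging of four fields per well in 384-well plates, with the robust Z-score based on the per-plate DMSO median and robust SD.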

Row | SMILES | nuclear count per well
1 | Oc1ccc(Nc2nc(-c3ccc(Cl)cc3)cs2)cc1 | -1.99
2 | CC/C(=C(\c1ccccc1)c1ccc(OCCN(C)C)cc1)c1ccccc1 [Tamoxifen citrate] | -0.415
3 | N=C(N)N | -0.264
4 | CN1CCC[C@@H]1CCO[C@](C)(c1ccccc1)c1ccc(Cl)cc1 [Clemastine Fumarate] | -0.849
5 | Cc1[nH]c2ccccc2c1CCNC(=O)c1ccccc1F | -0.994
6 | CCOC(=O)[C@H](CCc1ccccc1)N[C@@H](C)C(=O)N1CCC[C@H]1C(=O)O [Enalapril] | 0.499
7 | O=C1CN2Cc3c(ccc(Cl)c3Cl)N=C2N1 [Anagrelide] | 0.771
8 | CC(C)c1nc(N(C)S(C)(=O)=O)nc(-c2ccc(F)cc2)c1/C=C/[C@@H](O)C[C@@H](O)CC(=O)O [Rosuvastatin calcium] | -0.0282
9 | COC1=CC(=O)C[C@@H](C)[C@]12Oc1c(Cl)c(OC)cc(OC)c1C2=O [(+)-Griseofulvin] | 0.396
10 | Oc1cc(O)cc(/C=C/c2ccc(O)c(O)c2)c1 [Piceatannol] | -0.0133
11 | O=C(O)CCC/C=C\C[C@@H]1[C@@H](/C=C/[C@@H](O)COc2cccc(C(F)(F)F)c2)[C@H](O)C[C@@H]1O (racemic) [Fluprostenol] | 0.182
12 | O=Nc1c(-c2c(O)[nH]c3ccccc23)[nH]c2ccccc12 [Indirubin-3'-monoxime] | -0.0877
13 | Cc1cccc(C)c1OCC(=O)N[C@@H](Cc1ccccc1)[C@@H](O)C[C@H](Cc1ccccc1)NC(=O)[C@H](C(C)C)N1CCCNC1=O [Lopinavir] | 0.469
14 | O=c1[nH]cnc2c1ncn2[C@H]1CC[C@@H](CO)O1 [Didanosine] | -0.203
15 | CCc1ccc(CCOc2ccc(CC3SC(=O)NC3=O)cc2)nc1 (centres undefined) | 0.0308
16 | CCCCC/C=C\C/C=C\CCCCCCCC(=O)O [Linoleic acid] | -0.54
17 | C[C@]12C=CC(=O)N[C@@H]1CC[C@@H]1[C@@H]2CC[C@]2(C)[C@@H](C(=O)Nc3cc(C(F)(F)F)ccc3C(F)(F)F)CC[C@@H]12 [Dutasteride] | 0.968
18 | O=c1[nH]cc(F)c(=O)[nH]1 [Fluorouracil (5-Fluorouracil)] | 0.702
19 | CC[C@@H]1C(=O)OC[C@@H]1Cc1cncn1C | 0.99
20 | CCCCC(=O)N(Cc1ccc(-c2ccccc2-c2nnn[nH]2)cc1)[C@H](C(=O)O)C(C)C [Valsartan] | 2.15

Row | SMILES | nuclear count per well
21 | Cc1onc(-c2ccccc2Cl)c1C(=O)N[C@@H]1C(=O)N2[C@@H]1SC(C)(C)[C@@H]2C(=O)O | -0.177
22 | C[C@H]1O[C@@H](O[C@H]2[C@@H](O)C[C@H](O[C@H]3[C@@H](O)C[C@H](O[C@H]4CC[C@@]5(C)[C@H](CC[C@@H]6[C@@H]5C[C@@H](O)[C@]5(C)[C@@H](C7=CC(=O)OC7)CC[C@]65O)C4)O[C@@H]3C)O[C@@H]2C)C[C@H](O)[C@@H]1O [Digoxin] | -2.03
23 | CCN(CC)C(=O)N1CCN(C)CC1 [Diethylcarbamazine citrate] | 0.644
24 | CCOc1cc(CC(=O)N[C@@H](CC(C)C)c2ccccc2N2CCCCC2)ccc1C(=O)O [Repaglinide] | 0.716
25 | CCCCC/C=C\C/C=C\C/C=C\CC1OC1CCCC(=O)O (centres undefined) [5,6-Epoxyeicosatrienoic acid] | 0.524
26 | COc1nc(N)nc2c1ncn2[C@@H]1O[C@H](CO)[C@@H](O)[C@@H]1O [Nelarabine] | -0.434
27 | CC(=O)Oc1ccc(C(c2ccc(OC(C)=O)cc2)c2ccccn2)cc1 [Bisacodyl] | -0.034
28 | COCCc1ccc(OCC(O)CNC(C)C)cc1 (centres undefined) [Metoprolol Tartrate] | 0.277
29 | C#C[C@]1(O)CC[C@H]2[C@@H]3CCC4=CCCC[C@@H]4[C@H]3C(=C)C[C@@]21CC [Desogestrel] | 0.13
30 | CC(=O)c1ccc(S(=O)(=O)NC(=O)NC2CCCCC2)cc1 [Acetohexamide] | 0.532
31 | CC(C)CCC[C@@H](C)[C@H]1CC[C@H]2[C@@H]3C(=O)C=C4C[C@@H](O)CC[C@]4(C)[C@H]3CC[C@]12C [7-Ketocholesterol] | -0.193
32 | CCOC(=O)C1=C(C)NC(=S)NC1c1cccc(O)c1 (centres undefined) [Monastrol] | 0.338
33 | CCCCC1C(=O)N(c2ccccc2)N(c2ccccc2)C1=O [Phenylbutazone] | 0.422
34 | COCCCCCCCCCCCC(=O)O [12-Methoxydodecanoic acid] | 0.27
35 | COc1ccc(-c2ccc3cc(C(=O)O)ccc3c2)cc1C12CC3CC(CC(C3)C1)C2 [Adapalene] | 0.562
36 | CNC(=O)c1cc(Oc2ccc(NC(=O)Nc3ccc(Cl)c(C(F)(F)F)c3)cc2)ccn1 [Sorafenib] | -0.0278
37 | COc1c(C=O)c(O)cc2c1C(=O)c1ccccc1C2=O [Damnacanthal] | -0.691
38 | CCCCCCCC/C=C\CCCCCCCCOC[C@H](COP(=O)([O-])OCC[N+](C)(C)C)OC(C)=O | -0.585
39 | Cc1nc2n(c(=O)c1CCN1CCC(c3noc4cc(F)ccc34)CC1)CCCC2O (centres undefined) [Paliperidone] | 0.57

From the supplement of paper PMC9844399
